Compounds with a hit are over-represented: about 7.9% of the library has one in this group of screens.
HCMV inh = qHTS Assay for inhibitors of the human cytomegalovirus (HCMV); 410,000 compounds, 4.5% hits; HFF cells, HCMV-luciferase reporter, 72 h; stronger effect = lower value; AID 1259415, 2018; activity change, negative = inhibition, % at 57.5 µM; in the data active = activity change below about -60%; inconclusive = no clear call, values can overlap the other calls; inactive = above about -39%
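Luciferase read-out from HCMV-luciferase-infected HFFs (MOI 1 PFU/cell) 72 h post infection at 37C; compounds added after 16 h cell attachment; activity normalized between buffer-only basal and Salinomycin (10uM) inhibitor controls.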
Marburg entry inh = qHTS for inhibitors of binding or entry into cells for Marburg Virus; AID 540276, 2011; 300,000 compounds, 1.8% hits; Marburg virus pseudotyped entry inhibition, cell reporter; Potency, µM (doses to about 37.8 µM), for the others: at the top dose activity change, negative = inhibition, hits mostly inhibitors; calls by dose curve; tested in HEK293 cells; also: potency is read from the fitted curve at half-maximal effect
HCV inhibitor = qHTS Assay for Inhibitors of Hepatitis C Virus (HCV). Huh7.5.1 HCVcc-Cre infection, luciferase reporter, 44 h. Potency, µM (highest dose often 41.8 µM), without a hit: top-dose activity change, negative = inhibition, usual class: inhibitors. 340,000 compounds, 3.4% hits; active = well fitted inhibition curve with a large enough effect; inconclusive = small, poorly fitted or top-dose-only effect, or another doubt; inactive = no such curve, though single readings can be large or run the other way; also: potency is read from the fitted curve at half-maximal effect
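Seed cells (1,000/well) for 4 h; treat with compound and infect with HCVcc-Cre, moi about 0.5. Incubate 44 h, then detect luciferase activity.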
Lassa entry inh = qHTS for Inhibitors of binding or entry into cells for Lassa Virus | Lassa virus pseudotype entry inhibition, cell reporter | 300,000 compounds, 1.2% hits | Potency, µM (titrated, usually from 37.9 µM), for inactives: at the highest dose activity change, negative = inhibition, actives largely listed as inhibitors; calls by dose curve; tested in HEK293 cells; also: potency is read from the fitted curve at half-maximal effect; nearly all actives have a fitted effect of over 50% in size
FMDV antiviral = High Throughput Screening for Foot and Mouth Disease Virus Antivirals | FMDV antiviral cell-based qHTS | Potency, µM (doses to about 57.9 µM), without a hit: top-dose activity change, negative = inhibition, usual class: inhibitors | 410,000 compounds, 1.2% hits; calls by dose curve; tested in HEK293T cells; also: read-out not given here; potency is read from the fitted curve at half-maximal effect; nearly all actives have a fitted effect of over 45% in size
Active calls of the source: *; ? = inconclusive; . = no result given; ! = repeats disagree; [ ] = dose if it differs, or a comment. % is scaled to controls: 0 for no effect and ±100 for the full control effect.

SMILES	HCMV inh	Marburg entry inh	HCV inhibitor	Lassa entry inh	FMDV antiviral
CCOC(=O)CCCNC(=O)N1CCc2nc(-c3ccc(OC)cc3C)c3c(c2C1)CO[C@@H](c1ccccc1)C3	.	-4.8%[14.2 µM]	.	.	.
CCOc1ccc(CCNC(=O)c2nc(-c3cccc(F)c3)n3c2CCCCC3)cc1OCC	0.8	.	.	?	-16.9%
CN(C)c1nc2cc3c(cc2cc1CN(CC1CCCO1)C(=O)c1cccc(F)c1)OCO3 (stereo not given)	.	.	.	.	4.8%
CN(Cc1ccc(Cl)cc1Cl)C(=O)c1cc(=O)c2ccccc2o1	-63.0*	1.3%[46.1 µM]	-11.7%	-2.3%	-0.4%
O=C1[C@@H]2[C@@H]3C[C@@H]([C@H]4ON=C(c5ccc(OCc6ccccc6)cc5)[C@@H]34)[C@@H]2C(=O)N1c1ccc2c(c1)OCO2	12.9	4.47µM*	-21.2%	-15.0%	-8.7%
Cc1nn2cc(-c3ccc(-c4ccccc4)cc3)nc2s1	8.3	?	-13.3%	11.2µM*	-20.3%
COc1ccc(CN2C(=O)/C(=C/c3ccncc3)SC2=S)cc1	-71.8*	?	?	?	-8.8%
O=C(NCCCN1CCOCC1)c1ccc(Sc2ccc(F)cc2)c([N+](=O)[O-])c1	21.5	0.4%	?	6.5%	1.6%
Cc1ccc2ccc3cc(C(=O)N4CCN(c5ccccc5)CC4)nc3c2[nH]1	-31.2	.	.	?	?
CCN(Cc1ccncc1)C(=O)c1cc(COc2ccc(C)c(C)c2)on1	-74.1*	?	?	-18.8%[46.1 µM]	-17.2%
Cn1c(SCC(=O)N2CCN(c3ccccc3)CC2)nnc1-c1c[nH]c2ccccc12	-79.6*	.	?	.	17.8µM*
COC(=O)/C(=C1/Oc2ccc(C(C)(C)C)cc2S1)C(F)(F)F	?	2.0%	5.9%	-1.0%	44.1%
CCCOc1ccc(C(=O)Nc2cccc(-c3nc4ccccc4[nH]3)c2)cc1	-87.8*	0.7%[46.1 µM]	.	-16.9%[46.1 µM]	?
Cc1ccc2oc(-c3cc(NC(=O)CC(C)C)ccc3Cl)nc2c1	-20.7	10.1%[46.1 µM]	.	13.6%[46.1 µM]	-12.4%
O=C(O)c1cc(-c2ccc(C(F)(F)F)cc2)nc2n[nH]c(-c3ccccc3)c12	28.1	.	.	-17.8%[46.1 µM]	26.4%
Cc1ccc(CSc2nnc3ccc(-c4ccncc4)nn23)cc1	-60.2*	.	-17.3%	.	1.2%
CCc1c(C)nc(Nc2nc(C)c3ccc(OC)cc3n2)[nH]c1=O	18.8	-5.7%	?	-10.0%	.
COc1cccc(-n2nnnc2SCC(=O)Nc2ccccc2OC)c1	18.9	.	?	.	-10.7%
COC(=O)N(C=Cc1ccc(OC)cc1)CCc1ccc(OC)c(OC)c1	.	2.8%[14.2 µM]	.	.	.
O=C(CCCN1C(=O)/C(=C\c2cccs2)SC1=S)Nc1ccc(O)cc1	-99.1*	?	?	?	-11.0%
CC(C)(C)c1ccc(-c2noc(CCC(=O)Nc3cccnc3)n2)cc1	-74.8*	?	?	?	-23.0%
Cc1ccccc1Cn1nnc(-c2cccc(C(=O)O)c2)n1	149.9	5.8µM*	3.4%	13µM*	-51.4%
NCc1ccc(-c2nc(-c3ccc(Cl)c(O)c3)c(-c3ccncc3)[nH]2)cc1	.	.	.	-18.9%	.
COc1ccc(C(=O)c2oc3ccccc3c2NC(=O)c2cc(=O)c3ccc(C)cc3o2)cc1Cl	-5.6	?	.	10.7%[46.1 µM]	-4.8%
CCc1cc(CNC(=O)c2ccc3nc(Cc4ccc(OC)c(OC)c4)oc3c2)on1	-14.6	.	4.47µM*	.	-21.1%
SMILES	HCMV inh	Marburg entry inh	HCV inhibitor	Lassa entry inh	FMDV antiviral
COc1ccc(CC(=O)N(Cc2nc(-c3ccc(C)cc3)no2)C(C)C)cc1	-21.5	-29.1%[46.1 µM]	.	1.4%[46.1 µM]	-17.8%
CCOc1cc(CNc2ccc(N3CCOCC3)cc2)cc(Br)c1OCC	-2.6	-13.0%	?	-29.6%	?
CC(NCc1ccc(Cl)c(Cl)c1)C(O)c1ccccc1 (stereo not given)	-70.8*	?	19.6%	24.5%	.
O=C(C1CCCN(S(=O)(=O)c2cccc3nsnc23)C1)N1CCN(c2ccccc2Cl)CC1 (stereo not given)	-13.1	3.98µM*	.	?	25.1µM*
Cc1nn(C)cc1CN(C)C(=O)c1nn2c(c1Cl)NC(c1cccs1)CC2C(F)(F)F (stereo not given)	-77.5*	1.1%	3.7%	3.4%	.
COc1ccccc1OCC(=O)Nc1ccc(NC(=O)COc2ccccc2OC)cc1	29.8	?	?	4.7%[46.1 µM]	-25.4%
CCOc1ccc(CC2c3cc(OCC)c(OCC)cc3CCN2C(=O)c2cc(OC)c(OC)c(OC)c2)cc1OCC (stereo not given)	25.7	?	?	2.06µM*	?
Cc1ccc(-n2nc3c(N4CCCC(C(=O)NCc5ccccc5C)C4)nnc(C)c3c2C)cc1 (stereo not given)	-63.5*	.	.	-3.2%[46.1 µM]	11.1%
CC(C)NC(=O)c1cn([C@H]2CC[C@@H](NC(=O)/C=C/c3cccs3)CC2)nn1	.	.	.	.	0.0%
c1ccc(CC2CCN(c3ncnc4sccc34)CC2)cc1	-85.3*	-12.9%[46.1 µM]	3.98µM*	-8.5%[46.1 µM]	?
O=C(OCn1ncc(Br)c(Br)c1=O)c1c(F)cccc1F	.	5.2%	2.82µM*	.	.
O=C(CCN1C(=O)/C(=C/c2ccccc2)SC1=S)NNC(=O)c1ccncc1	?	-19.0%[46.1 µM]	7.0%	29.4%[46.1 µM]	-17.9%
CCOC(=O)c1c(C)n(-c2ccccc2)c2ccc(OCCN(C)C)cc12	17.3	?	15.8µM*	?	31.5%
CCOc1ccc(NC(=O)c2cc3cc4ccc(C)cc4nc3o2)cc1	-18.8	9.2%[46.1 µM]	.	-0.4%[46.1 µM]	-13.2%
COC(=O)c1ccc(/C=C/c2ccc3cccc(OC)c3n2)cc1	0.0	-29.4%	8.4%	-1.2%	?
CC(C)c1nn2c(=O)cc(COC(=O)c3ccc(NC(=O)c4ccccc4Cl)cc3)nc2s1	-19.1	.	.	?	?
O=C(COc1ccccc1Cl)N(Cc1cccc(F)c1)C1CCS(=O)(=O)C1 (stereo not given)	7.5	-8.6%[46.1 µM]	.	0.9%[46.1 µM]	4.1%
Cc1ccccc1CN1C(=O)C(O)(c2c[nH]c3ccccc23)c2cc(Cl)ccc21 (stereo not given)	-92.5*	8.91µM*	.	?	-24.3%
Cc1oc2ccc(O)cc2c1C(=O)c1ccc([N+](=O)[O-])cc1	-15.7	-9.7%	-6.8%	-11.1%	35.5µM*
Cc1ccc(NC(=O)N/C=C/c2ccco2)cc1C	-108.2*	4.1%	0.3%	-0.8%	6.2%
Cc1nnc(N2CCN(c3ccccc3F)CC2)c2c1nnn2Cc1ccccc1	8.7	5.2%[46.1 µM]	.	24.8%[46.1 µM]	-0.8%
CCOC(=O)c1cnc2c(C(F)(F)F)cccc2c1Nc1cccc(C(=O)OC)c1	-18.4	6.1%[46.1 µM]	.	23.1%[46.1 µM]	-26.7%
COc1ccccc1-c1cc(C(=O)N2CCc3ccccc3C2)c2ccccc2n1	.	-0.7%	.	.	.
COc1ccc(-c2onc(C)c2C)cc1S(=O)(=O)NCc1ccc(Br)cc1	0.0	.	.	?	39.2%
CC1CC2(C)Oc3ccccc3CC2C(C)C1CNCCCN(C)C (stereo not given)	-98.5*	?	?	?	?
